Measured values reported in the supplement of paper PMC4380459.

system: tubulin (bovine brain); experiment: tubulin polymerization end-point dOD, fold change relative to DMSO vehicle; higher = more polymerization (stabilization); conditions: 50 µM; 60 min; 37 °C
Description: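 In-vitro tubulin polymerization assay (Cytoskeleton HTS kit) with 4 mg/ml bovine brain tubulin in G-PEM buffer and compound at 50 uM (0.5% DMSO). Turbidity was read at 340 nm every minute for 1 h at 37 C. The end-point change in OD (dOD) was converted to % fold change relative to the DMSO vehicle (0%), and runs were scaled using DMSO and Taxol controls. The paper calls >20% an effect, 20-40% weak and >40% strong; positive values mean stabilization, negative values destabilization. Scale: negative = destabilization.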

SMILES | tubulin polymerization end-point dOD [%]
COc1cc(Br)c(-c2cc3cc(Cl)ccc3oc2=O)cc1OC | 77.7
CCOc1ccc2nc(SCC(=O)Nc3ccccc3CC)c(C#N)cc2c1 | -22.2
Cc1cnc(C(=O)Nc2ncc(Cc3ccc(C#N)cc3)s2)cn1 | -30.4
COc1ccc(CNc2c(-c3ccc(O)cc3O)nc3cnccn23)cc1 | 30.8
O=C(N/N=C/c1cccs1)c1n[nH]c2c1CCC2 | 12.9
Cc1cc2cc3c(cc2nc1SCC(=O)Nc1c(C)cccc1C)OCO3 | 145
O=C(Nc1ccc2c(c1)OCCO2)C(=O)Nc1cccc2ncccc12 | -9.86
Cc1ccc(/C=N\NC(=O)c2cccc(Cl)c2)cc1 | 3.13
Cc1ccc(/C=N\NC(=O)COc2ccccc2Br)c(C)c1 | -56.5
COc1cccc(N2CCN(C(=O)c3cc(C4CC4)nc4ccccc34)CC2)c1 | -85.1
Cc1cccc(/C=N/N=C2\NC(=O)C(Cc3cccc(C)c3)S2)c1 (stereo not given) | 9.8
Cc1ccc(C(=O)CSc2nc3c(C)cccc3cc2C#N)cc1 | -15.2
Cc1cc2nc(/C=C/c3cccnc3)sc2cc1C | -34.3
Cc1ccccc1/C=N/N=C1\NC(=O)C(Cc2ccccc2C)S1 (stereo not given) | -10.8
CCc1nc(SCC(=O)Nc2ccc(N(CC)CC)c(C)c2)c2ccccc2n1 | -34
Cc1cc2nc(/C=C/c3ccsc3)sc2cc1C | 237
COc1cc(C2NC(=O)c3ccccc3N2)cc2c1OCO2 (stereo not given) | -31.5
Cc1ccc2cc(C)c3nn(CCNC(=O)c4ccncc4)c(=O)n3c2c1 | -34.2
CCN(CC)c1ccc(NC(=O)C2CC=CCC2)cc1 (stereo not given) | -23.9
CC(=O)c1c(C)[nH]c(C(=O)Nc2ccc(N3CCCC3=O)cc2)c1C | -9.36

SMILES | tubulin polymerization end-point dOD [%]
CN(C)c1ncc(C(=O)Nc2ccc(Oc3ccc4c(c3)OCO4)cc2)cn1 | 8.04
COc1ccccc1NC(=S)N(Cc1ccccc1)Cc1cc2ccc(C)cc2[nH]c1=O | 272
Oc1ccccc1-c1nc2ccc(Cl)cn2c1NCc1ccc2c(c1)OCO2 | 7.3
COc1ccc(/C=N/NC(=O)c2cccc(F)c2)cc1Br | -16.1
C/C(=N\NC(=O)c1cccc(F)c1)c1ccc(Br)s1 | 9.02
Cc1ccc(/C=N/NC(=O)C2COc3ccccc3O2)s1 (stereo not given) | 5.76
O=c1[nH]c(CSc2ccccc2)nc2sc3c(c12)CCC3 | -9.09
COc1ccc(Cc2cnc(NC(=O)c3sc4ccccc4c3Cl)s2)cc1 | 169
O=C(Nc1ncc(Cc2ccc(Cl)cc2Cl)s1)c1cnccn1 | 6.51
O=C(Nc1ccc(N2CCCC2)cc1)C1COc2ccc(Cl)cc2C1 (stereo not given) | 19.2
O=c1[nH]c(/C=C/c2ccccc2)nc2sc3c(c12)CCCCC3 | 16.8
Cc1ccc(Nc2nc(N)nc(CN3C(=O)NC(C)(c4ccccc4)C3=O)n2)cc1 (stereo not given) | 48.1
Cc1ccc2cc(C)c3nn(CCNC(=O)c4cccnc4)c(=O)n3c2c1 | -40.4
Cc1cnc(C(=O)Nc2ncc(Cc3cccc(C)c3Cl)s2)cn1 | -85.7
COc1ccc(C2(C(=O)NC(C)c3nc(-c4ccncc4)n[nH]3)CC2)cc1 (stereo not given) | -41.3
O=C(Nc1ncc(Cc2ccccc2Cl)s1)c1ccncc1 | -29.4
COc1ccc(NC(=O)N(Cc2cc3ccc(C)c(C)c3[nH]c2=O)CC2CCCO2)cc1 (stereo not given) | 33.3
O=C(Nc1ccc2c(c1)OCCO2)C(=O)Nc1cccc2cccnc12 | 76
O=C1CCCN1c1ccc(S(=O)(=O)Oc2ccc(Cl)cc2)cc1 | -18.4
CCC1c2ccsc2CC[NH+]1Cc1ccc(N2CCCC2=O)cc1 (stereo not given) | -43.7
